# PKM2 activator – increases activity of human pyruvate kinase M2 | P14618 | purified PKM2, Kinase-Glo ATP luminescence, activation; response scale: 0% is enzyme alone, no compound | Potency, µM (doses to about 57.5 µM), without a hit: at the highest dose activation, usual class: activators | 0.34% of 260,000 active | AID 1631; further: potency means the concentration at half of the fitted maximal effect; on the % scale 0 is the no-effect control and ±100 the full control effect; nearly all actives have a fitted effect of over 55% in size
#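 hPK-M2, >95% pure; 0.1 mM ADP / 0.5 mM PEP final; imidazole pH7.2 buffer w/ 7 mM MgCl2, 50 mM KCl; 1 h RT; Kinase-Glo lum. Intermediate enzyme activity for dual inhibitor/activator qHTS.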
# EPAC2 agonist – activates human EPAC2 exchange factor; Q8WZA2; EPAC2 activation, biochemical qHTS; response scale: 100% = 6.5 mM cAMP response; Potency, µM (top dose mostly 154 µM), inactives show at the highest dose activation, most hits filed as activators; 0.079% of 360,000 active; AID 720711; further: potency means the concentration at half of the fitted maximal effect; nearly all actives have a fitted effect of over 50% in size
# Target sequence (Q8WZA2 whole entry, looked up): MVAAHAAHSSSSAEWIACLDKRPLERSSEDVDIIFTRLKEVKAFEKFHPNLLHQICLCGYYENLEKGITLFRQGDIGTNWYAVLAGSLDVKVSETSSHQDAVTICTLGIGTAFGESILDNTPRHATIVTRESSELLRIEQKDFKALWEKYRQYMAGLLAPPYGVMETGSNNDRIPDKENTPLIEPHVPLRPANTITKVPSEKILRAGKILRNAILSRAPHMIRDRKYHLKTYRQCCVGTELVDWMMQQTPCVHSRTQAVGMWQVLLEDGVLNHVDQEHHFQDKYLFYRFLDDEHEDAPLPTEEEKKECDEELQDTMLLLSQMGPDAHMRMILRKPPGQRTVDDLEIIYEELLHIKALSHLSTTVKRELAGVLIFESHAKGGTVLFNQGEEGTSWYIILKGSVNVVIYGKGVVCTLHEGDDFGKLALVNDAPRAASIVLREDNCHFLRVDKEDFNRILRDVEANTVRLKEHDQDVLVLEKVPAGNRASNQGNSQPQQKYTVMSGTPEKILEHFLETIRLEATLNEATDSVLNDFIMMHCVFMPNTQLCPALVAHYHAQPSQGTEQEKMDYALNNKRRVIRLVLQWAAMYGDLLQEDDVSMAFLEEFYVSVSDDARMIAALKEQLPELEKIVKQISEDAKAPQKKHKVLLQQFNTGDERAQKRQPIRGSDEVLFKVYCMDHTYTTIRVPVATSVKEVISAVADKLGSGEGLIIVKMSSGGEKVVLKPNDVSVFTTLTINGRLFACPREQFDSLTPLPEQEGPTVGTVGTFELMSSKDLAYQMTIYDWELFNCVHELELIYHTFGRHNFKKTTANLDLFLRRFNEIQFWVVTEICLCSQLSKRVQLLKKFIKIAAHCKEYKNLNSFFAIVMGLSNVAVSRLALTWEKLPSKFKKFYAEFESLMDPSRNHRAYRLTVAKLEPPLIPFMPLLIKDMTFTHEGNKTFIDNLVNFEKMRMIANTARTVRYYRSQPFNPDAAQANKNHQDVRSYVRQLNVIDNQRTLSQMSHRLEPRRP
#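 EPAC2 (100 nM) mixed with Rap1B loaded with BODIPY-GDP (250 nM) plus 50 uM unlabeled GDP; compounds pinned in, 5 min RT, then read every 5 min for 30 min (ex 480, em 540 nm). Normalized to cAMP control.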
# EPAC1 agonist – agonists of human EPAC1 | O95398 | 0.073% of 360,000 active | Potency, µM (highest dose often 154 µM), inactives show at the highest dose activation, most hits filed as activators | EPAC1 agonist qHTS, biochemical assay; response scale: 100% = response to 6.5 mM cAMP | AID 720707; further: potency means the concentration at half of the fitted maximal effect; nearly all actives have a fitted effect of over 60% in size
#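 Fluorescent GDP-exchange assay: 100 nM EPAC1 with 250 nM Rap1B preloaded with BODIPY-GDP and 50 uM GDP; compounds tested as concentration series, 5 min at room temperature, then read every 5 min for 30 min (ex 480/em 540 nm); normalized to 6.5 mM cAMP.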
# IL-2 act – IL-2 activation | activation, % (series mostly up to about 46 µM) | IL-2 activation reporter assay, cell-based qHTS; stimulated with anti-CD3/CD4/CD28 beads; in transgenic mouse T cells | 0.065% of 360,000 active; in the data active means activation above about 50%; inconclusive means mostly about 30% to 49%; further: 0% is about no effect
#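 Readout: EGFP and DsRed signals by fluorescent plate cytometry. Unstimulated transgenic mouse T cells received compound 60 min before antibody-bead stimulation, then incubated 18 h at 37 degrees C.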
# EPAC2 antag – EPAC2 (human) antagonism. Q8WZA2. EPAC2 GEF exchange of Rap1B-BODIPY-GDP, fluorescence. Potency, µM (highest dose often 114 µM), for the others: at the top dose activity, negative = inhibition, most hits filed as inhibitors. 0.18% of 360,000 active; further: potency means the concentration at half of the fitted maximal effect; on the % scale 0 is the no-effect control and ±100 the full control effect; nearly all actives have a fitted effect of over 45% in size
# EPAC1 antag – EPAC1 (human) antagonism | EPAC1 GEF assay, Rap1b-BODIPY-GDP exchange fluorescence | AID 720709 | Potency, µM (top dose mostly 115 µM), without a hit: top-dose activity change, negative = inhibition, usual class: inhibitors | O95398 | 0.14% of 360,000 active;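 further: potency means the concentration at half of the fitted maximal effect; plate controls were vehicle for no effect and positive control for full effect; nearly all actives have a fitted effect of over 50% in size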
# The depositor's hits bear a star; ? = inconclusive; nt = no result given; [ ] = dose if it differs, or a comment. This is a sample that favours compounds with a hit; in the whole collection about 0.64% have one here. Unless noted, the call rests on the fitted dose curve; in most records, active means well fitted curve in the direction sought with a large enough effect; inconclusive means small, poorly fitted or top-dose-only effect, or another doubt; inactive means no such curve, though single readings can be large; an effect the other way counts as inactive or inconclusive.
SMILES,PKM2 activator,EPAC2 agonist,EPAC1 agonist,IL-2 act,EPAC2 antag,EPAC1 antag
Nc1c(N2CCCC2)cc(Cl)c2nonc12,1%,?,7%,-2,?,?
C(=N\NC1=Nc2cccc3cccc1c23)/c1cccnc1,2%,0%,2%,0,-2%,-10%
COc1ccc(CNC(=O)Nc2cccs2)cc1OC,18µM*,5%,0%,0,2%,11%
CCC(O)c1cnc(OCc2ccccc2)nc1OCc1ccccc1 (configuration not stated),nt,16%,-4%,-2,-21%,-15%
CN1C(=O)Cc2cc(S(=O)(=O)NCc3c(F)cccc3Cl)ccc21,14µM*,8%,3%,0,-3%,-3%
CN(C)S(=O)(=O)c1cccc(-n2sc3ccccc3c2=O)c1,2.8µM*,8%,-14%,0,9%,13%
Cc1ccc(NC(=O)CNc2ccc(N3CCOCC3)cc2)cc1S(=O)(=O)N(C)C,1%,10%,0%,0,-3%,-1%
N#Cc1c(Nc2ccccc2)sc(C(=O)c2ccccc2)c1N,8%,1%,3%,-1,35µM*,3%
Cc1nc(N)sc1-c1csc(Nc2ncccn2)n1,0%,?,3%,-5,71µM*,-8%
Cc1ccc(NS(=O)(=O)c2ccc3c(c2)CC(=O)N3)cc1C,14µM*,5%,-5%,1,-9%,-12%
Cc1ccc(N2C(=O)SC(N(CC(=O)O)c3cccc(C)c3)C2=O)cc1 (configuration not stated),-1%,0%,6%,3,-11%,-7%
O=C(COc1ccc2c(c1)OCO2)Nc1nccs1,nt,11%,14%,-4,2%,-22%
CCCN1C(=O)c2ccccc2NC1c1ccc(Cl)cc1 (configuration not stated),nt,8%,3%,-2,-26%,-26%
Cc1oc2c(C)c(O)ccc2c(=O)c1-c1nncn1-c1ccccc1,18µM*,6%,-4%,0,-4%,12%
CCOC(=O)C1CCN(C(=O)Nc2ccc3nc(-c4ccco4)c(-c4ccco4)nc3c2)CC1,21%,3%,-1%,0,3%,?
O=C(O)COc1ccccc1/C=N/Nc1ccc(S(=O)(=O)Nc2ccc(Cl)cc2)cc1[N+](=O)[O-],9%,-6%,?,0,1%,22µM*
COc1ccc(OC)c(/C=C2\SC(=S)N(NS(=O)(=O)c3ccccc3)C2=O)c1,nt,14%,-6%,-1,?,?
O=C(COC(=O)c1ccc(NS(=O)(=O)c2cccs2)cc1)NCc1ccco1,14µM*,2%,3%,2,13%,-13%
CSc1cccc(N2CC(C(=O)Nc3cccc(S(=O)(=O)N4CCCC4)c3)CC2=O)c1 (configuration not stated),nt,9%,50µM*,-1,5%,-5%
Cc1ccc(N(Cc2cc3ccc(C)cc3[nH]c2=O)S(C)(=O)=O)c(C)c1,22µM*,-2%,-3%,-3,-4%,-20%
Cc1ccc(S(=O)(=O)N2CCN(c3cnn(C)c(=O)c3Cl)CC2)cc1,20µM*,1%,9%,2,0%,-11%
O=C1CCN2C=Nc3cccc4ccc1c2c34,10%,89µM*,63µM*,18,284%,297%
CCOC(=O)C1CCN(c2nc(C)cc(C)c2C#N)CC1,3%,2%,4%,-2,-13%,-20%
CC1(C(=O)NCCc2c[nH]c3ccccc23)CCN1Cc1ccccc1OC(F)F (configuration not stated),nt,27%,-10%,-1,-14%,?
CC(=O)N1CCC(CCCC2CCN(C(C)=O)CC2)CC1,nt,3%,10%,0,0%,0%
SMILES,PKM2 activator,EPAC2 agonist,EPAC1 agonist,IL-2 act,EPAC2 antag,EPAC1 antag
Cc1ccc([N+](=O)[O-])c(OCCn2cnc3ccccc32)c1,8.9µM*,13%,1%,-3,-15%,0%
CCOc1ccc2nc(NC(=O)CSc3nc(-c4ccccc4)c(C#N)c(=O)[nH]3)sc2c1,3%,10%,-7%,-1,?,?
COc1ccc(-c2csc3nc(C)nc(N4CCCCC4)c23)cc1OC,1%,8%,-1%,-1,28µM*,-4%
COc1ccccc1C(=O)NCCC(=O)NCC1CCCO1 (configuration not stated),nt,1%,-3%,0,8%,-13%
CC1(C2CCC3C4CCC5CC6(CCC5(C)C4C(=O)CC32C)OCCO6)OCCO1 (configuration not stated),nt,5%,8%,-1,56µM*,?
CCc1cccc(NS(=O)(=O)c2ccc3c(c2)CCC(=O)N3)c1,2.8µM*,-1%,-2%,1,7%,0%
CCN(CC)c1ccc(/C=C(\C#N)C(=O)NCc2ccco2)cc1,3%,nt,nt,nt,nt,nt
Cc1ccc(CN(C)C(=O)CCNC(=O)c2ccc(Cl)cc2)o1,nt,6%,-9%,-1,1%,11%
O=C(N/N=C/c1ccc(-c2ccc(Cl)c(C(=O)O)c2)o1)c1cc2c(ccc3ccccc32)o1,?,28%,11%,0,17%,40µM*
O=C(c1ccc(NS(=O)(=O)c2cccc3cccnc23)cc1)N1CCCCC1,16µM*,7%,-15%,1,-8%,-17%
CN1C(=O)/C(=C/c2cn(CC(=O)NCc3ccco3)c3ccccc23)NC1=S,7.9µM*,nt,nt,nt,nt,nt
Cc1ccc(-c2nc3cnccn3c2Nc2ccccc2)o1,27%,-2%,-4%,-2,6%,-20%
O=C(c1cn(Cc2ccccc2)nc1-c1cccnc1)N1CCc2ccccc2C1,nt,6%,6%,0,10%,15%
Cc1ccc(-c2ccc(/C=N\NC(=O)c3cc4c(ccc5ccccc54)o3)o2)cc1[N+](=O)[O-],-4%,8%,0%,0,2%,-6%
